About 83,000 compounds went through this panel and 20% of them were active in at least one assay; those are over-represented in the sample as a whole.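 Note: values are percent growth. 100 is the growth of untreated cells, values between 100 and 0 indicate rising inhibition; between -100 and 0 indicates cell death.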 Calls of active or inactive are those of the source. The calls were made as follows: active = growth percent below 10; inactive = the rest.
system: SNB-75 CNS; experiment: NCI-60 one-dose screen, 48 h (100 = growth as untreated, 0 = no growth, -100 = all killed); settings: 10 µM unless noted

Structure (SMILES) | growth
O=c1oc2c(cc1-c1ccc([N+](=O)[O-])cc1)C(O)Oc1ccccc1-2 (stereo not given) | 111% (inactive)
CC(C)Sc1nc(Cl)c(C#N)c(-c2ccc(F)cc2)n1 | 97.3% (inactive)
Cc1cc(C)cc(S(=O)(=O)n2ccc(-c3ccc4c(c3)CCC(C)(C)O4)n2)c1 | 87.2% (inactive)
CCc1nn2c(-c3ccc(Cl)cc3C)c(-c3cc(OC)c(OC)c(OC)c3)nc2s1 | 3.79% (active)
O=C(Nc1cccc(-n2cc(-c3ccncc3)c(-c3cc(O)cc(Cl)c3)n2)c1)Nc1ccc(Cl)c(Cl)c1 | 4.08% (active)
COc1ccccc1-n1c(-c2ccc(O)cc2C)cn2c3c(=O)[nH]c(=O)n(C)c3nc12 | 7.76% (active)
CCCCCN1C(=O)CCC1=O | 98.6% (inactive)
O=C1NCCc2c1noc2-c1ccccc1 | 89.7% (inactive)
CCOC(=O)c1cc2oc(/C=C/c3cc(=O)c4cc(Cl)ccc4o3)cc2[nH]1 | 73% (inactive)
COc1cc(/C=C/C(=O)c2c(C)n([O-])c3ccccc3[n+]2=O)cc(OC)c1OC | 81% (inactive)
O=C(c1ccccc1)C(CN1CCCCC1)c1ccccc1 (stereo not given) | 63.4% (inactive)
c1ccc2c(-c3nc4ccccc4[nH]3)cccc2c1 | 27.8% (inactive)
COc1cc(/C=C/c2cc(/C=C/c3ccc(O)c(OC)c3)n(C(=O)Cc3ccccc3)n2)ccc1O | 0.658% (active)
O=C1NC(=O)/C(=C/c2ccc(Cl)cc2Cl)N1 | 83.7% (inactive)
Nc1nc2c(c(=O)[nH]1)C1(C(=O)Nc3ccccc31)c1c(nc(N)[nH]c1=O)N2 | 91.5% (inactive)

— PubChem BioAssay (NCI)
